Assay results: PubChem BioAssay (NCATS)
Inconclusive results are not listed. Unmarked numbers belong to inactive results. Active and inactive are the calls of the source. Calls follow the shape of the dose curve; as a rule, active = well fitted curve in the direction sought with a large enough effect; inconclusive = small, poorly fitted or top-dose-only effect, or another doubt; inactive = no such curve, though single readings can be large; an effect the other way counts as inactive or inconclusive.

experiment: qHTS of pediatric cancer cell lines to identify multiple opportunities for drug repurposing: Primary screen for control Hh wild type fibroblast cells (AID 1347106); settings: Hh wild-type fibroblast viability, CellTiter-Glo luminescence, 48 h; series mostly up to 46 µM; activity change, negative = cytotoxic: at the top concentration; also: nearly all actives have a fitted effect of over 55% in size; also: potency is read from the fitted curve at half-maximal effect;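 as to activity change, negative = cytotoxic: a drop in luminescence marks cytotoxicity and a rise apparent proliferation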
How it was run: (§1)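 Cells (500-1,000/well) in growth media were settled 5 h at 37 degrees C, then given compounds for 48 h. Viability was read as CellTiter-Glo luminescence. Primary runs used MIPE at 11 points (0.78 nM-46 µM) and NPC at 8 points (0.59 nM-46 µM); follow-ups used 11 points.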
% is scaled to controls: 0 for no effect and ±100 for the full control effect.

Compound	activity change, negative = cytotoxic	Potency
O=c1[nH]c(=O)n([C@H]2C[C@H](O)[C@@H](CO)O2)cc1C(F)(F)F	6.2%	–
COC1=CC(=O)C[C@@H](C)[C@]12Oc1c(Cl)c(OC)cc(OC)c1C2=O	-8.43%	–
NC(=O)C(=O)N/N=C/c1ccc([N+](=O)[O-])o1	2.44%	–
O=C(CCN1CCC(c2ccccc2)C1)c1ccc2c(c1)OCCO2 (stereo unspecified)	8.16%	–
COC(=O)C1=C(C)NC(C)=C(C(=O)O[C@@H]2CCCN(Cc3ccccc3)C2)[C@@H]1c1cccc([N+](=O)[O-])c1	-0.326%	–
Oc1ccc(Cl)cc1Sc1cc(Cl)ccc1O	-10.9%	–
CCOc1ccc(Cc2nccc3cc(OCC)c(OCC)cc23)cc1OCC	-1.97%	–
CC1=C(C(=O)OC(C)C)C(c2cccc([N+](=O)[O-])c2)C(C(=O)OC2CN(C(c3ccccc3)c3ccccc3)C2)=C(N)N1 (stereo unspecified)	0.952%	–
C[C@H](O)C(=O)Nc1c(I)c(C(=O)NC(CO)CO)c(I)c(C(=O)NC(CO)CO)c1I	1.3%	–
Oc1c(I)cc(I)c2cccnc12	7%	–
CC1(C)O[C@@H]2C[C@H]3[C@@H]4C[C@H](F)C5=CC(=O)C=C[C@]5(C)[C@H]4[C@@H](O)C[C@]3(C)[C@]2(C(=O)CO)O1	-13.7%	–
O=C1[C@H]2CCCC[C@H]2C(=O)N1CCCCN1CCN(c2nsc3ccccc23)CC1	9.85%	–
CC(C)(C)CC(C)(C)c1ccc(O)c(Cc2ccc(Cl)cc2Cl)c1	2.89%	–
O=C(Nc1ccc(Cl)c(Cl)c1)C1CC1	9.77%	–
CC(=O)N/N=C/c1ccc([N+](=O)[O-])o1	17.7%	–
CC(Cc1ccccc1)(NC(=O)CN)c1ccccc1 (stereo unspecified)	-4.98%	–
NC(=NCCCCCCN=C(N)/N=C(\N)Nc1ccc(Cl)cc1)/N=C(\N)Nc1ccc(Cl)cc1	-10.5%	–
c1ccc(-c2ccc(C(c3ccccc3)n3ccnc3)cc2)cc1 (stereo unspecified)	4.58%	–
CCOc1ccc(NC(=O)CC(C)O)cc1 (stereo unspecified)	7.13%	–

Compound	activity change, negative = cytotoxic	Potency
C=C(CC)C(=O)c1ccc(OCC(=O)O)c(Cl)c1Cl	5.7%	–
COc1cc2c(cc1OC)C(C(C(=O)N(CCc1ccc(OC)c(OC)c1OC)CCc1ccc(OC)c(OC)c1OC)c1ccccc1)=NCC2 (stereo unspecified)	3.98%	–
O=C(OCC(O)CO)c1ccccc1Nc1ccnc2cc(Cl)ccc12 (stereo unspecified)	2.48%	–
CN(C)CC/C=C1\c2ccccc2Sc2ccc(Cl)cc21	-1.7%	–
CCCCOc1ccc(C(=O)CCN2CCCCC2)cc1	-9.17%	–
CCN(CC)CCOc1ccc(C(O)(Cc2ccc(Cl)cc2)c2ccc(C)cc2)cc1 (stereo unspecified)	-2.16%	–
Oc1c(I)cc(Cl)c2cccnc12	4.33%	–
COc1ccc(CN2CCN(C(c3ccc(F)cc3)c3ccc(F)cc3)CC2)c(OC)c1OC	7.33%	–
Nc1ccc(C(=O)Nc2ccccc2N)cc1	-16.7%	–
CCOC(=O)[C@H](CCc1ccccc1)N[C@@H](C)C(=O)N1Cc2ccccc2C[C@H]1C(=O)O	13.1%	–
CCCC(=O)Nc1ccc(OCC(O)CNC(C)C)c(C(C)=O)c1 (stereo unspecified)	5.16%	–
CCN(CC)CCOC(=O)C(c1ccccc1)C1CCCCC1 (stereo unspecified)	-2.22%	–
Oc1ccc(Cl)c2cccnc12	–	16.8 µM (active)
N[C@@H](CCC(=O)N[C@@H](CS)C(=O)NCC(=O)O)C(=O)O	12.5% [at 16.1 µM]	–
CCCSS/C(CCO)=C(\C)N(C=O)Cc1cnc(C)nc1N	4.45%	–
COc1ccc(/C=C/C(=O)c2ccc(OC)cc2OC)cc1	-10.3%	–
CCCCCCCCCCCCCCNCCO	1.68%	–
CCCCCCCCCCCCCCCCOP(=O)([O-])OCC[N+](C)(C)C	4.5%	–

experiment: qHTS of pediatric cancer cell lines to identify multiple opportunities for drug repurposing: Primary screen for Rh30 cells (AID 1347107); settings: Rh30 rhabdomyosarcoma viability, CellTiter-Glo luminescence, 48 h; series mostly up to 46 µM; activity change, negative = cytotoxic: at the top concentration; also: nearly all actives have a fitted effect of over 75% in size
How it was run: as §1

Compound	activity change, negative = cytotoxic
COC1=CC(=O)C[C@@H](C)[C@]12Oc1c(Cl)c(OC)cc(OC)c1C2=O	18.6%
COC(=O)C1=C(C)NC(C)=C(C(=O)O[C@@H]2CCCN(Cc3ccccc3)C2)[C@@H]1c1cccc([N+](=O)[O-])c1	0.905%
CCOc1ccc(Cc2nccc3cc(OCC)c(OCC)cc23)cc1OCC	-6.62%
C[C@H](O)C(=O)Nc1c(I)c(C(=O)NC(CO)CO)c(I)c(C(=O)NC(CO)CO)c1I	30.3%
Oc1c(I)cc(I)c2cccnc12	-6.28%
CC1(C)O[C@@H]2C[C@H]3[C@@H]4C[C@H](F)C5=CC(=O)C=C[C@]5(C)[C@H]4[C@@H](O)C[C@]3(C)[C@]2(C(=O)CO)O1	-2.9%
O=C1[C@H]2CCCC[C@H]2C(=O)N1CCCCN1CCN(c2nsc3ccccc23)CC1	3.71%
O=C(Nc1ccc(Cl)c(Cl)c1)C1CC1	18%
CC(=O)N/N=C/c1ccc([N+](=O)[O-])o1	-7.19%
CC(Cc1ccccc1)(NC(=O)CN)c1ccccc1 (stereo unspecified)	21.3%
NC(=NCCCCCCN=C(N)/N=C(\N)Nc1ccc(Cl)cc1)/N=C(\N)Nc1ccc(Cl)cc1	-16.6%
c1ccc(-c2ccc(C(c3ccccc3)n3ccnc3)cc2)cc1 (stereo unspecified)	12.4%
CCOc1ccc(NC(=O)CC(C)O)cc1 (stereo unspecified)	0.619%
C=C(CC)C(=O)c1ccc(OCC(=O)O)c(Cl)c1Cl	6.23%
COc1cc2c(cc1OC)C(C(C(=O)N(CCc1ccc(OC)c(OC)c1OC)CCc1ccc(OC)c(OC)c1OC)c1ccccc1)=NCC2 (stereo unspecified)	1.09%
O=C(OCC(O)CO)c1ccccc1Nc1ccnc2cc(Cl)ccc12 (stereo unspecified)	-0.0723%
CN(C)CC/C=C1\c2ccccc2Sc2ccc(Cl)cc21	14.5%
CCCCOc1ccc(C(=O)CCN2CCCCC2)cc1	-1.6%
Oc1c(I)cc(Cl)c2cccnc12	6.12%
COc1ccc(CN2CCN(C(c3ccc(F)cc3)c3ccc(F)cc3)CC2)c(OC)c1OC	-2.03%
Nc1ccc(C(=O)Nc2ccccc2N)cc1	11.6%
CCOC(=O)[C@H](CCc1ccccc1)N[C@@H](C)C(=O)N1Cc2ccccc2C[C@H]1C(=O)O	5.31%
CCCC(=O)Nc1ccc(OCC(O)CNC(C)C)c(C(C)=O)c1 (stereo unspecified)	16.3%
CCN(CC)CCOC(=O)C(c1ccccc1)C1CCCCC1 (stereo unspecified)	1.1%
Oc1ccc(Cl)c2cccnc12	12.5%
N[C@@H](CCC(=O)N[C@@H](CS)C(=O)NCC(=O)O)C(=O)O	18.9% [at 16.1 µM]
CCCSS/C(CCO)=C(\C)N(C=O)Cc1cnc(C)nc1N	2.34%
CCCCCCCCCCCCCCNCCO	33.4%
CCCCCCCCCCCCCCCCOP(=O)([O-])OCC[N+](C)(C)C	18.3%
